Results taken from PubChem BioAssay (NCI).
This is part of a sample that, as a whole, favours compounds with a hit. Of some 83,000 tested, about 20% had one in any assay.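 Single-dose data. Exposure time 48 hours. Values below 10 considered active.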 Unmarked numbers belong to inactive results. Activity calls are given as the source filed them.

Columns and labels:
Experiment in all cases: NCI-60 one-dose screen, 48 h (100 = growth as untreated, 0 = no growth, -100 = all killed)
Settings in all cases: 10 µM unless noted
NCI-H23 lung = system: NCI-H23 lung
NCI-H226 lung = system: NCI-H226 lung
NCI-H322M lung = system: NCI-H322M lung
HOP-62 NSCLC = system: HOP-62 NSCLC
NCI-H460 lung = system: NCI-H460 lung
NCI-H522 lung = system: NCI-H522 lung
A549/ATCC NSCLC = system: A549/ATCC NSCLC
786-0 renal = system: 786-0 renal
COLO 205 colon = system: COLO 205 colon
DU-145 prostate = system: DU-145 prostate
K-562 leukemia = system: K-562 leukemia
MALME-3M melanoma = system: MALME-3M melanoma
MDA-MB-231 breast = system: MDA-MB-231 breast
RXF 393 renal = system: RXF 393 renal
SF-268 CNS = system: SF-268 CNS
SF-295 CNS = system: SF-295 CNS
SF-539 CNS = system: SF-539 CNS
UACC-257 melanoma = system: UACC-257 melanoma
M14 melanoma = system: M14 melanoma

| SMILES | growth (NCI-H23 lung) | growth (NCI-H226 lung) | growth (NCI-H322M lung) | growth (HOP-62 NSCLC) | growth (NCI-H460 lung) | growth (NCI-H522 lung) | growth (A549/ATCC NSCLC) | growth (786-0 renal) | growth (COLO 205 colon) | growth (DU-145 prostate) | growth (K-562 leukemia) | growth (MALME-3M melanoma) | growth (MDA-MB-231 breast) | growth (RXF 393 renal) | growth (SF-268 CNS) | growth (SF-295 CNS) | growth (SF-539 CNS) | growth (UACC-257 melanoma) | growth (M14 melanoma) |
| --- | --- | --- | --- | --- | --- | --- | --- | --- | --- | --- | --- | --- | --- | --- | --- | --- | --- | --- | --- |
| CCCC(CCC)(C(N)=O)C(=O)O | 105% | 98.5% | 111% | 98.6% | 115% | 97.2% | 97.8% | 113% | 106% | 108% | 120% | 111% | 116% | 124% | 102% | 107% | 120% | 102% | 108% |
| O=C1C(Cl)=C(Nc2cccc3ccccc23)C(=O)c2ccccc21 | 73.6% | 87.8% | 83.1% | 84.9% | 90.7% | 44.7% | 87.9% | 90% | 88.9% | 111% | 26.6% | 53.4% | 57.5% | 120% | 85.5% | 95.1% | 107% | 74.7% | 87.8% |
| CC(C)(C)c1ccc(OC(=O)Nc2ccccc2)cc1 | 103% | 106% | 94.4% | 111% | 111% | 100% | 99.3% | 83.8% | 119% | 107% | 88% | 96.6% | 109% | 118% | 96% | 103% | 90.5% | 99.5% | 96.5% |
| CCCCCCCCCCCCCCCCCC(=O)OCCCCCCCCCCCCC | 108% | 97.2% | 130% | 125% | 117% | 111% | 99.5% | 119% | 121% | 117% | 119% | 130% | 135% | 109% | 106% | 117% | 101% | 108% | 114% |
| COc1cc(NCCC2CCCCN2)c2ncccc2c1OC (centres undefined) | 49.1% | 117% | 116% | 102% | 80.3% | -7.89% (active) | 82.1% | 90.1% | 78.1% | 87.5% | 64.7% | 134% | 74.2% | 111% | 92.9% | 110% | 92% | 66.3% | 92.1% |
| C(=Nc1ccc(-c2ccc(N=Cc3ccccc3)cc2)cc1)c1ccccc1 | 101% | 97.4% | 103% | 101% | 116% | 70% | 93.8% | 104% | 117% | 118% | 95.4% | 94.6% | 88.2% | 113% | 105% | 99.2% | 107% | 109% | 104% |
| Cc1cc(C#Cc2ccc(C(C)(C)C)cc2)ccc1-n1c(/C=C/c2c(Cl)cccc2Cl)nc2ccccc2c1=O | 97.9% | 108% | 92.8% | 104% | 96.3% | 105% | 95.8% | 109% | 103% | 110% | 101% | 116% | 122% | 127% | 96.8% | 97.9% | 106% | 110% | 106% |
| C=C1C(=O)O[C@H]2[C@H]1CC/C(COC(=O)NCc1[nH]nc3ccccc13)=C\CC[C@@]1(C)O[C@@H]21 | 69.4% | 65.4% | 87.6% | 48.6% | 28.6% | -68.6% (active) | 45.6% | -25.4% (active) | -76.7% (active) | 12.2% | 2.29% (active) | -43% (active) | 49.1% | -18.3% (active) | 55.2% | 72.6% | 4.74% (active) | 38% | 13.8% |
| NC(=S)N1N=C(c2ccc(Cl)cc2)CC1c1cc2ccccc2[nH]c1=O (centres undefined) | 105% | 113% | 97.2% | 102% | 108% | 84.2% | 110% | 98% | 115% | 118% | 112% | 93.8% | 109% | 123% | 112% | 108% | 106% | 111% | 111% |
| CN1C(=O)N(C)C2C1NN=c1s/c(=C\c3ccsc3)c(=O)n12 (centres undefined) | 59.4% | 46.1% | 65.1% | 46.8% | 18.2% | 26.4% | 42.2% | 47.6% | 41.1% | 74.9% | 13.5% | 54.3% | 66.8% | 51.6% | 64.4% | 25% | 40.2% | 60.9% | 22.7% |
| OC(CCCCCCCCC(O)CN1CCc2ccccc2C1)CN1CCc2ccccc2C1 (centres undefined) | 101% | 99.9% | 87.5% | 103% | 108% | 105% | 101% | 94.7% | 101% | 108% | 97.3% | 97.5% | 98% | 110% | 102% | 83.2% | 101% | 98.5% | 109% |
